Data on 62 compounds can be found in PubChem BioAssay AID2315 (National Center for Advancing Translational Sciences (NCATS), 2010).

Out of some 290,000 compounds screened, about 27,000 (9.3%) were called active. Cut-off read from the data, not from the text of the source: active = inhibition mostly above about 28% (no sharp cut-off); inactive = mostly below about 43%. The sample as a whole holds a higher share of actives than the screen did.

A short description of the assay: A qHTS for Small Molecule Inhibitors of Shiga Toxin. Note: 0% is about no effect. The following applies: Vero cells, Shiga toxin protein synthesis inhibition reporter; at 38.7 µM, hits give high values.
Regarding `Cc1cccc(NC(=O)CSc2nc3[nH]ncc3c(=O)[nH]2)c1`, the inhibition was -11.6% (inactive). Under `CCc1cccc(NC(=O)C2CCCN(S(=O)(=O)c3ccc4[nH]c(=O)ccc4c3)C2)c1` (configuration not stated) stands -5.44% (inactive); under `COC(=O)C(C)n1cnc2c(nnn2-c2ccc(F)cc2)c1=O` (configuration not stated), 8.93% (inactive); under `CCN(C(=O)COC(=O)c1ccc(COc2ccc3c(C)cc(=O)oc3c2)cc1)C1CCS(=O)(=O)C1` (configuration not stated), 33% (inactive). With `Cc1nonc1NC(=O)CSc1nc2ccccc2cc1C#N`, the inhibition is 41.1% (inactive). Under `Brc1ccccc1CN1CCC(Cc2ccccc2)CC1` stands 14.5% (inactive); under `CC(=O)NCCc1ccc(S(=O)(=O)Nc2ccc(C)c(S(=O)(=O)N3CCOCC3)c2)cc1`, -1.5% (inactive).

On to `CN1CCN(NC(=O)c2ccc(S(=O)(=O)N3CCCCCC3)cc2)CC1`, for which the inhibition was -4.86% (inactive). The result for `CN(CC1CCCO1)S(=O)(=O)c1ccc(C(=O)Nc2ccc(F)cc2)cc1` (configuration not stated) reads 11.9% (inactive); that for `COc1ccc(CNS(=O)(=O)c2ccc(-c3cnc(C4CC4)o3)cc2)cc1`, -4.74% (inactive); that for `O=C(NCCc1cccc(F)c1)C1CCCN(c2nc3ccccc3s2)C1` (configuration not stated), -11.7% (inactive). For the compound `C=CCNC(=S)/N=c1/ccccn1Cc1ccccc1`, the inhibition was 2.67% (inactive). As for `COc1ccc(/C=C2\SC(=N)N(c3ccc(F)cc3)C2=O)cc1`, the inhibition is -5.41% (inactive). The result for `O=C(CC1NCCc2ccccc21)Nc1cccc(Cl)c1` (configuration not stated) reads 51.4% (active); that for `COc1ccc(-n2c(-c3ccc(OC)c(OC)c3)n[nH]c2=S)cc1`, -6.08% (inactive). In the case of `CCC1Sc2ccc(S(=O)(=O)CCC(=O)NCc3cccs3)cc2NC1=O` (configuration not stated), the inhibition is -5.71% (inactive).

`O=C(O)CC/C(=N\NC(=O)c1ccc(F)cc1)c1ccc(Br)cc1`: the inhibition is 57.9% (active). The result for `Cc1cc(=O)n2nc(N3CCC(C(=O)Nc4c(F)c(F)c(F)c(F)c4F)CC3)sc2n1` reads -3.72% (inactive); that for `Cc1ccc(NC(=O)c2cccs2)cc1S(=O)(=O)N(C)C`, 30% (inactive). The result for `COc1ccccc1C(=O)NC(CCSC)C(=O)NNC(=O)c1csc(N2CCOCC2)n1` (configuration not stated) reads -15.3% (inactive); that for `COc1ccc(/C=C2\CCc3ccccc3C2=O)c(OC)c1OC`, 77.4% (active); that for `O=C(CN(C(=O)CNC(=O)c1cccs1)c1cccc(F)c1)NC1CCCCC1`, -5.58% (inactive). The result for `COc1ccc(CN2CCNC(=O)C2CC(=O)NCc2cn[nH]c2-c2ccccc2)c(F)c1` (configuration not stated) reads -2.54% (inactive); that for `NC(=O)C(Cc1ccccc1)NC(=O)C12CC3CC(CC(C3)C1)C2` (configuration not stated), -10.9% (inactive); that for `COc1cc(OC)cc(C(=O)Nc2nnc(SCC(=O)NCC3CCCO3)s2)c1` (configuration not stated), 4.36% (inactive). Take `CCCc1nc2ccccc2c(=O)n1NC(=O)c1c(O)c2ccccc2[nH]c1=O`: the inhibition is 110% (active). Under `C/C(CC(=O)Nc1ccc(N(C)C)cc1)=N\NC(=O)c1ccccc1F` stands 121% (active). The result for `Cc1c(CCC(=O)O)c(=O)oc2cc3occ(-c4ccccc4)c3cc12` reads -11.6% (inactive); that for `COc1cccc(CNc2nc(C(F)(F)F)nc3ccccc23)c1`, -1.59% (inactive); that for `COCc1nnc(NC(=O)CS(=O)(=O)Cc2ccccc2)s1`, 3.05% (inactive). The result for `COC(=O)c1ccc2ccccc2c1OC1OC(CO)C(O)C(O)C1NC(C)=O` (configuration not stated) reads -11.3% (inactive); that for `C=CCNC(=O)COc1coc(CN2CCN(Cc3ccccc3)CC2)cc1=O`, -1.93% (inactive).

On to `CC(=O)Cn1ncc(N2CCOCC2)c(Br)c1=O`, for which the inhibition is -5.02% (inactive).

Regarding `CCn1c(SCC(=O)Nc2ccc(S(=O)(=O)Nc3onc(C)c3C)cc2)nnc1-c1ccccc1`, the inhibition was -13.6% (inactive). Under `COc1ccc(N2CCN(C(=O)CSc3nnc4ncccn34)CC2)cc1` stands -8.3% (inactive); under `COc1ccc2[nH]c(C(=O)N/N=C/c3cc(OC)c(OC)c(OC)c3)cc2c1`, 8.34% (inactive); under `Cc1ccc(OCC(=O)Nc2nnc(-c3ccco3)s2)cc1`, 4.17% (inactive). Under `O=C(COC(=O)c1ccc(Oc2ccccc2)cc1)Nc1nnc(-c2ccccc2)o1` stands 6.93% (inactive); under `N#CCc1ccc(NC(=O)c2ccccc2C(=O)Nc2ccc(CC#N)cc2)cc1`, 57.5% (active). The result for `O=C(Cc1ccc(Cl)cc1)NC1CCS(=O)(=O)C1` (configuration not stated) reads 1.56% (inactive); that for `CCN(CC)c1ccc(/C=N/Nc2nc(C)cc(C)n2)c(O)c1`, 28.1% (active); that for `COc1ccc2cc(CCl)c(Cl)nc2c1`, 14.8% (inactive). On to `CCN(CC)CCNCC(=O)Nc1ccc(Oc2ccccc2)cc1`, for which the inhibition was 3.13% (inactive). For `Cc1cc(-c2csc(N)n2)c(C)n1Cc1ccccc1`, the inhibition is 28.2% (active). With `CCOc1ccc(C(=O)COC(=O)c2ccc(-n3cnnn3)cc2)cc1`, the inhibition is -9.12% (inactive).

Consider `C=CCOc1ccc(/C=C2/C(=O)ON=C2C)cc1OCC`, for which the inhibition was 17.5% (inactive). The result for `CC1CC(C)CN(C(=O)CSc2ccsc2[N+](=O)[O-])C1` (configuration not stated) reads 63.3% (active). Under `Cc1cc(CNC(=O)C2CCC(=O)N(CCc3ccc(Cl)cc3)C2)no1` (configuration not stated) stands -7.54% (inactive). Under `COc1ccc(NC(=O)c2cccc(NC(=O)c3ccco3)c2)c(OC)c1` stands 7.82% (inactive). Turning to `Cc1cc(C)nc(Nc2ncn[nH]2)n1`, the inhibition was -5.43% (inactive).

On to `CN(Cc1ccccc1)C(=O)c1ccc(COc2ccccc2)cc1`, for which the inhibition was 12.4% (inactive).

On to `CC(C)N1CCc2c(sc(NC(=O)Cc3ccccc3)c2C#N)C1`, for which the inhibition was 2.11% (inactive). Under `O=C(c1cccc([N+](=O)[O-])c1)N1CCN(Cc2ccccc2)CC1` stands -0.104% (inactive); under `CCOC(=O)N1CCN(C(=O)CSc2ccc(Cl)cc2)CC1`, 93.2% (active); under `O=C(O)CC/C(=C\c1cc2c(cc1Br)OCO2)c1nc2ccccc2s1`, -7.28% (inactive). The result for `CS(=O)(=O)N(CC(=O)N1CCOCC1)c1cccc(Cl)c1Cl` reads 1.97% (inactive); that for `COc1ccc(NC(=O)CCCN2C(=O)C(c3ccccc3)Oc3cccnc32)cc1` (configuration not stated), -5.94% (inactive). The result for `CCCc1nnc(SCC(=O)N2C(C)CCCC2C)n1CC` (configuration not stated) reads 3.99% (inactive). Turning to `CCOC(=O)c1cc(=O)c2ccc(OCc3ccccc3)cc2o1`, the inhibition was -1.81% (inactive). `O=C(COC(=O)c1cccc(Br)c1)Nc1cccc2c1C(=O)c1ccccc1C2=O`: the inhibition was 31.4% (active). For `COc1cc(SC)ccc1C(=O)NCCOc1ccccc1Cl`, the inhibition is 72.6% (active). The result for `COc1ccc(C(=O)NCc2nnc(SCC(=O)NC3=NCCS3)n2C)cc1` reads -9.89% (inactive).

The inhibition is the relative decrease from the control value, in per cent.
